Drawing on ChEMBL document CHEMBL3988442, “University of Dundee, Small-Polar-MMV Screening Library” (2021), this text covers Percent Effect for 17 compounds.

Assay [1] deals with T1, Aspartate--tRNA(Asp/Asn) ligase (Mycobacterium tuberculosis (strain ATCC 25618 / H37Rv)) (UniProt P9WFW3).
T1 sequence (whole entry): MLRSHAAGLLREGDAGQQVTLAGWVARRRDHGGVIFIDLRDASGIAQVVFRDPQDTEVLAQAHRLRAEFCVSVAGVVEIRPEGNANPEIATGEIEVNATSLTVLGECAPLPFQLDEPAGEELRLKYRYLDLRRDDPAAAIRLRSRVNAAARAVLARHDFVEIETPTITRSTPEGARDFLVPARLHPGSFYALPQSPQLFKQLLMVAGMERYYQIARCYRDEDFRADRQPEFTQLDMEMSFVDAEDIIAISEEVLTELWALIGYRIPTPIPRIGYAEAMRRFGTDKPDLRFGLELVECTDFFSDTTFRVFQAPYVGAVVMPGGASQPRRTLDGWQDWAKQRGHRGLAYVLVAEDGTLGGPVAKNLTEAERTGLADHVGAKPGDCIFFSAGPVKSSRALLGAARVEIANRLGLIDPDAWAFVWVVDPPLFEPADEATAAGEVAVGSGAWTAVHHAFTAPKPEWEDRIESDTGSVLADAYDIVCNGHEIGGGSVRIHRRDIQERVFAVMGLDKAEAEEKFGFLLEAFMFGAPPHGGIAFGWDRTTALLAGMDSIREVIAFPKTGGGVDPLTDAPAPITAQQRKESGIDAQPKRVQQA
Kind of assay: Assay for Asp RNA synthetase-1 from Mycobacterium tuberculosis. The format is functional. The arrangement: scale not given: direction of the effect not stated beside the values. Particulars: 30 µM.

The target of assay [2] is Shiga toxin 2 (Escherichia coli O157:H7) (UniProt P09385+P09386). Kind of assay: E. coli 0.157:H7 Shiga Toxin SOP - stx2 screening assay. The format is functional. The arrangement: scale not given: direction of the effect not stated beside the values. To be noted: 30 µM.

For `CNC(=O)NC(=O)CN1CCC(c2cccc(F)c2)C1` (centres undefined), the results for the Percent Effect in assay [1] and in assay [2] were -0.433% and 19.2%, respectively.
Taken in the same sequence, the figures for `CN(C)C(=O)[C@@H]1CCO[C@@H]2CCN(Cc3ccccc3)C[C@@H]21` were 2.24% and -27%.
On to `CCOC(=O)NC(C(=O)NCc1ccc(N2CCCCC2)nc1)C(C)C` (centres undefined), for which the Percent Effect in assay [1] was -3.06%; in assay [2] it was 21.9%.
Taken in the same sequence, the figures for `Cc1nn(C)c(Cl)c1C1CCCN1C(=O)c1cc(Cl)c[nH]1` (centres undefined) were 1.85% and 16.5%.
Taken in the same sequence, the figures for `CC(Cn1cccn1)NC(=O)NCCc1cnn(C)c1` (centres undefined) were -2.54% and -3.5%.
`Cc1ccc(CC(=O)NC(C)C(=O)N2CCS(=O)(=O)CC2)cc1` (centres undefined): the Percent Effect in assay [1] stood at 0.123%; in assay [2], 1.85%.
Turning to `COCC(=O)N1CC[C@H]2C[C@H](C)O[C@@H]2C1`, the Percent Effect was -2.9% in assay [1] and 3.29% in assay [2].
Taken in the same sequence, the figures for `CN(C)c1ccc(NC(=O)NCc2ccccn2)cn1` were 3.94% and -60.4%.
Taken in the same sequence, the figures for `c1ccc(-c2nc(CN3CCCC(Cn4cncn4)C3)co2)cc1` (centres undefined) were 0.247% and -67.5%.
Taken in the same sequence, the figures for `CCn1c(C(=O)N2CCN(C(=O)NC(C)C)CC2)cc2ccccc21` were 2.76% and 18.3%.
Consider `Cc1nc(C2CCCN2CC(=O)NCCOc2ccccc2)no1` (centres undefined), for which the Percent Effect was 1.81% in assay [1] and -11.3% in assay [2].
Taken in the same sequence, the figures for `COCCCNC(=O)CN1CCCC1c1c(C)nn(C)c1Cl` (centres undefined) were -4.32% and -37%.
Taken in the same sequence, the figures for `O=C(NC[C@@H]1CCCN1)c1cc(COc2cccc(C(F)(F)F)c2)[nH]n1` were 1.98% and -15.7%.
Taken in the same sequence, the figures for `O=C(NC1(c2cccc(F)c2)CCOCC1)c1ccccn1` were -1.19% and -49.2%.
As for `Cc1cccn2cc(CC(=O)N3CCCC(n4cncn4)C3)nc12` (centres undefined), the Percent Effect in assay [1] is 1.06%; in assay [2] it was -13.1%.
Taken in the same sequence, the figures for `Cc1ccc(NC2CCN(C(=O)c3n[nH]c4ccccc34)CC2)nn1` were 0.985% and -18.6%.
As for `COC(=O)C1CCN(C(=O)c2ccc(NS(C)(=O)=O)c(C)c2)CC1`, the Percent Effect in assay [1] is -2.94%; in assay [2], -1.7%.
